# TbPYK inhibitor: qHTS of Trypanosoma Brucei Inhibitors. Potency, µM (highest dose often 76.8 µM), for inactives: at the highest dose activity, negative = inhibition, most hits filed as inhibitors. 0.12% of 410,000 active. AID 624173, 2012. pyruvate kinase (Trypanosoma brucei), Q57TT1. TbPYK enzyme, Kinase-Glo Plus ATP luminescence, 45 min; also: potency is read from the fitted curve at half-maximal effect; % is scaled to controls: 0 for no effect and ±100 for the full control effect; nearly all actives have a fitted effect of over 50% in size
#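 Activity of T. brucei pyruvate kinase was followed by Kinase-Glo Plus luminescence after the enzyme reacted 45 min at room temperature with 130 uM ADP (final) and substrate. Test compounds were added before ADP at multiple concentrations.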
# RE007 growth inh: qHTS Assay for Inhibitors of the HIV-1 protein Vpr. S. pombe RE007 Vpr strain, BacTiter-Glo ATP luminescence, 24 h. AID 651644, 2012. Potency, µM (doses to about 92.2 µM), for the others: top-dose activity change, negative = less growth, actives largely listed as inhibitors. 0.21% of 360,000 active; active = well fitted falling curve with a large enough effect; inconclusive = small, poorly fitted or top-dose-only effect; inactive = no such curve, though single readings can be large or run the other way; also: potency is read from the fitted curve at half-maximal effect; % is scaled to controls: 0 for no effect and ±100 for the full control effect; nearly all actives have a fitted effect of over 50% in size
#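 Fission yeast RE007 carrying one integrated HIV-1 vpr copy, seeded at OD 0.01 in PMG+AL medium with 23 nL pinned compound. Grown 24 h at 30 degrees; viability read by BacTiter-Glo luminescence after 5 min.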
# CHX counter: Cycloheximide Counterscreen for Small Molecule Inhibitors of Shiga Toxin; cell reporter, cycloheximide protein synthesis inhibition counterscreen; max response, %; 12% of 300,000 active; AID 2314, 2010; in the data active = max response mostly above about 13%, no sharp cut-off; inactive = mostly below about 14%; also: read at 38.3 µM for the half of the compounds with a filed dose; 0% is about no effect
# Giardia FBPA inh: qHTS Assay for Inhibitors of Fructose-1,6-bisphosphate Aldolase from Giardia Lamblia; A8B2U2; purified Giardia FBPA; Potency, µM (titrated, usually from 59.6 µM), for inactives: at the top dose activity, negative = inhibition, actives largely listed as inhibitors; 0.71% of 290,000 active; AID 2451, 2010; also: potency is read from the fitted curve at half-maximal effect; % is scaled to controls: 0 for no effect and ±100 for the full control effect; nearly all actives have a fitted effect of over 55% in size
#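 40 nM FBPA preincubated 10 min at RT with compound (up to 57.5 uM final), then substrate plus GAPDH/TPI/NAD/arsenate coupling and diaphorase/resazurin added. Fluorescence read after 20 min at RT, 525/598 nm.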
# Shiga toxin inh: A qHTS for Small Molecule Inhibitors of Shiga Toxin | AID 2315, 2010 | Vero cells, Shiga toxin protein synthesis inhibition reporter | inhibition, % at 38.7 µM | 9.2% of 290,000 active; in the data active = inhibition mostly above about 28%, no sharp cut-off; inactive = mostly below about 43%; also: 0% is about no effect
# LmPK inhibitor: qHTS Assay for Inhibitors of Leishmania Mexicana Pyruvate Kinase (LmPK); 0.37% of 290,000 active; Potency, µM (highest dose often 57.5 µM), for inactives: top-dose activity change, negative = inhibition, actives largely listed as inhibitors; purified LmPK, Kinase-Glo ATP luminescence, 1 h; also: potency is read from the fitted curve at half-maximal effect; % is scaled to controls: 0 for no effect and ±100 for the full control effect
# Target sequence (Q27686 whole entry, looked up): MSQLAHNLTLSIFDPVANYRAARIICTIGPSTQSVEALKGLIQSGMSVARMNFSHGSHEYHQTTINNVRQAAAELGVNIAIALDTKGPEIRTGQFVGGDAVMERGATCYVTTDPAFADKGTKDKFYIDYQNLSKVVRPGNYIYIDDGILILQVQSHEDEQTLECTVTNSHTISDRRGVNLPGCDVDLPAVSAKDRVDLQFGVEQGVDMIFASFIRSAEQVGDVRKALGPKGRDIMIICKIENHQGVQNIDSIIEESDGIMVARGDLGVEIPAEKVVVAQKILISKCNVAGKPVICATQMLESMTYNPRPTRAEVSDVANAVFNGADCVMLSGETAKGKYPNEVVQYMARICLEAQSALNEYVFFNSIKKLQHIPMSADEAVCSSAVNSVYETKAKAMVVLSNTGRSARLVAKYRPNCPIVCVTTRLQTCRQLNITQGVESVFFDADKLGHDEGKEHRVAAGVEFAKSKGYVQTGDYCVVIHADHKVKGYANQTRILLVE
#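 ATP generated from ADP (0.1 mM) and PEP (0.5 mM) by 0.1 nM LmPK over 1 h at room temperature (pH 7.2 imidazole buffer) was detected by coupled luciferase luminescence. Values were normalized to uninhibited and no-enzyme wells.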
# * marks the source's active call; other numbers are inactive results; ? = inconclusive; · = no result given. Only a selection was taken, and hits are over-represented in it overall. Unless noted, calls follow the shape of the dose curve; as a rule, active = well fitted curve in the direction sought with a large enough effect; inconclusive = small, poorly fitted or top-dose-only effect, or another doubt; inactive = no such curve, though single readings can be large; an effect the other way counts as inactive or inconclusive.
SMILES,TbPYK inhibitor,RE007 growth inh,CHX counter,Giardia FBPA inh,Shiga toxin inh,LmPK inhibitor
COC(=O)C1(Cc2cc(-c3ccc(Cl)cc3)no2)CCN(C(=O)OC(C)(C)C)CC1,5%,14%,-1,7%,13,-9%
Cc1csc(-c2nc3ccccc3n2C(C(=O)Nc2c(C)cccc2C)C2CC2)c1 (configuration not stated),·,-10%,·,·,·,·
Cn1cccc1/C=C(/C#N)c1ccc(F)cc1,0%,-10%,26*,1%,38,0%
COc1ccc(/C=C2\CN(Cc3ccccc3)C/C(=C\c3ccc(OC)c(O)c3)C2=O)cc1O,2%,4%,14*,-10%,-5,-2%
COc1ccc(C=C2C(=O)c3ccccc3C2=O)cc1O,?,?,38*,-14%,115*,?
CCN(CC)CCCNC(=O)c1ccc2c(c1)N(Cc1c(F)cccc1Cl)C(=O)c1ccccc1S2,6%,·,·,·,·,·
COc1cccc(C(=O)CSc2nccn2C)c1,-13%,-9%,31*,?,97*,-8%
CCOC(=O)CN1C(=O)C(=O)N(Cc2ccccc2F)C1=O,2%,1%,5,3%,-5,4%
COc1cc(/C=C2\COC/C(=C\c3ccc(O)c(OC)c3)C2=O)ccc1O,-5%,44%,33*,?,37*,11%
CCOC(=O)N1CCN(C(=O)CSCc2ccccc2C)CC1,-1%,1%,37*,3%,60*,0%
COc1cc(/C=C2/CC/C(=C/c3ccc(O)c(OC)c3)C2=O)ccc1O,-6%,21%,11,-20%,52,0%
CCOC(=O)C1(Cc2cccc(Cl)c2)CCCN(C(=O)C(C)(C)C)C1 (configuration not stated),-1%,5%,27*,1%,45,-1%
CCOC(=O)C1(Cc2cccc(Cl)c2)CCCN(C(=O)CN2C(=O)CSC2=O)C1 (configuration not stated),1%,-3%,36*,-7%,46*,-1%
Cn1cccc1C(=O)/C(C#N)=C/c1ccc(F)cc1,3%,-17%,19*,-5%,33,-5%
CCOC(=O)N1CCN(C(=O)CSCc2ccccc2Cl)CC1,0%,0%,26,4%,44*,-1%
CC(C)CCC[C@@H](C)[C@H]1CC[C@H]2[C@@H]3CC=C4C[C@@H](O)CC[C@]4(C)[C@H]3CC[C@]12C,-1%,·,7,9%,-9,·
CCOC(=O)C1(Cc2cccc(Cl)c2)CCCN(C(=O)c2cc(CC)on2)C1 (configuration not stated),8%,1%,43*,·,62*,-8%
COc1cc(C=C2C(=O)c3ccccc3C2=O)ccc1O,?,-26%,28*,-9%,78*,?
COC(=O)C1(Cc2cc(-c3cccnc3)no2)CCN(C(=O)OC(C)(C)C)CC1,-13%,2%,10.0*,4%,12,1%
CCN1C/C(=C/c2ccc(OC)c(O)c2)C(=O)/C(=C/c2ccc(OC)c(O)c2)C1,0%,12%,-4,-12%,-24,2%
COc1ccc(NN=Nc2ccc([N+](=O)[O-])cc2)cc1,-9%,0%,32*,-7%,27,3%
CCOC(=O)C1(Cc2cccc(Cl)c2)CCCN(C(=O)c2ccnn2C)C1 (configuration not stated),-9%,-11%,50*,·,41*,-3%
CCOC(=O)N1CCN(C(=O)CSCc2ccc(C)cc2)CC1,2%,14%,-2,-2%,-2,-2%
COc1cc(C=C2C(=O)c3ccccc3C2=O)cc(OC)c1OC,-29%,6%,9,7%,34,3%
Cn1cccc1/C=C(\C#N)c1ccccc1,-5%,-9%,9,1%,23,14%
CCOC(=O)C1(Cc2cccc(Cl)c2)CCCN(C(=O)c2cnn(CC)c2)C1 (configuration not stated),3%,-7%,22*,5%,39*,-5%

# Source: PubChem
